Assay results from PubChem BioAssay (Tox21).
Inconclusive results are not listed. The source made the active and inactive calls. Unless noted, calls come from the whole dose curve; as a rule, active = well fitted curve in the direction sought with a large enough effect in the repeat runs; inconclusive = weak or mixed curves; inactive = flat fitted curve, though single readings scatter.

Assays:
[1] = qHTS assay to test for compound auto fluorescence at 535 nm (green) in HEK293 cells (AID 720680)
[2] = qHTS assay to test for compound auto fluorescence at 460 nm (blue) in HEK293 cell free culture (AID 720681)
Outline: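 Test compounds were pinned into cell-free culture medium (DMEM with 10% FBS) and fluorescence was read directly at Ex/Em 405/460 nm. Signals were expressed as fluorescence equivalents of triamterene, with DMSO vehicle as control.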

[3] = qHTS assay to test for compound auto fluorescence at 535 nm (green) in HEK293 cell free culture (AID 720682)
Outline: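 Cell-free medium (DMEM, 10% FBS) receives compound or DMSO by pintool. Plate read directly at Ex 485/Em 535 nm. Signal converted to fluorescein equivalency.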

[4] = qHTS assay to test for compound auto fluorescence at 590 nm (red) in HEK293 cell free culture (AID 720683)
Outline: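 Tox21 10K library compounds were pinned into cell-free DMEM with 10% FBS and fluorescence was read at excitation 540 nm. Activity is expressed as Rose Bengal sodium equivalency.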

[5] = qHTS assay to test for compound auto fluorescence at 460 nm (blue) in HepG2 cell free culture (AID 720685)
Outline: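 Cell-free plates of MEM plus 10% FBS received 23 nL compound or DMSO vehicle; blue-channel (405/460 nm) intensity scored against triamterene as reference fluorophore.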

[6] = qHTS assay to test for compound auto fluorescence at 535 nm (green) in HepG2 cell free culture (AID 720686)
[7] = qHTS assay to test for compound auto fluorescence at 460 nm (blue) in HepG2 cells (AID 720687)
Outline: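 Cells (2,000/well in MEM with 10% FBS) attached overnight at 37 C, then were exposed to compound or DMSO for 1 hr at 37 C, 5% CO2. Fluorescence read at Ex/Em 405/460 nm, expressed as triamterene-equivalent signal.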

[8] = target: Glucocorticoid receptor (Homo sapiens) (UniProt P04150); experiment: qHTS assay to identify small molecule agonists of the glucocorticoid receptor (GR) signaling pathway (AID 720691; active = well fitted activation curve with a large enough effect in the signal ratio in the repeat runs, not every such curve was filed as active; the % refers to the signal ratio)
Outline: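 Steps: seed GR-bla HeLa cells, incubate 4 h at 37 C/5% CO2; pin-transfer DMSO-dissolved compounds; incubate 18 h at 37 C; add LiveBLAzer B/G FRET substrate; after 2 h at room temperature, measure fluorescence.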

[9] = target: Glucocorticoid receptor (Homo sapiens) (UniProt P04150); experiment: qHTS assay to identify small molecule antagonists of the glucocorticoid receptor (GR) signaling pathway (AID 720692; active = well fitted inhibition curve with a large enough effect in the signal ratio in the repeat runs, not every such curve was filed as active; the % refers to the signal ratio)
Outline: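 Antagonism was scored as loss of dexamethasone-driven (5 nM final) reporter signal in HeLa cells bearing a glucocorticoid response element–beta-lactamase construct, after 18 h compound exposure at 37 C and 2 h FRET substrate loading.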

[10] = qHTS assay to test for compound auto fluorescence at 590 nm (red) in HepG2 cell free culture (AID 720684)
Outline: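 Ex 540 / Em 590 nm read of compound in cell-free MEM (10% FBS). Rose Bengal sodium reference.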

Measured: Potency

Glucocorticoid receptor (Homo sapiens), sequence (P04150 whole entry, looked up): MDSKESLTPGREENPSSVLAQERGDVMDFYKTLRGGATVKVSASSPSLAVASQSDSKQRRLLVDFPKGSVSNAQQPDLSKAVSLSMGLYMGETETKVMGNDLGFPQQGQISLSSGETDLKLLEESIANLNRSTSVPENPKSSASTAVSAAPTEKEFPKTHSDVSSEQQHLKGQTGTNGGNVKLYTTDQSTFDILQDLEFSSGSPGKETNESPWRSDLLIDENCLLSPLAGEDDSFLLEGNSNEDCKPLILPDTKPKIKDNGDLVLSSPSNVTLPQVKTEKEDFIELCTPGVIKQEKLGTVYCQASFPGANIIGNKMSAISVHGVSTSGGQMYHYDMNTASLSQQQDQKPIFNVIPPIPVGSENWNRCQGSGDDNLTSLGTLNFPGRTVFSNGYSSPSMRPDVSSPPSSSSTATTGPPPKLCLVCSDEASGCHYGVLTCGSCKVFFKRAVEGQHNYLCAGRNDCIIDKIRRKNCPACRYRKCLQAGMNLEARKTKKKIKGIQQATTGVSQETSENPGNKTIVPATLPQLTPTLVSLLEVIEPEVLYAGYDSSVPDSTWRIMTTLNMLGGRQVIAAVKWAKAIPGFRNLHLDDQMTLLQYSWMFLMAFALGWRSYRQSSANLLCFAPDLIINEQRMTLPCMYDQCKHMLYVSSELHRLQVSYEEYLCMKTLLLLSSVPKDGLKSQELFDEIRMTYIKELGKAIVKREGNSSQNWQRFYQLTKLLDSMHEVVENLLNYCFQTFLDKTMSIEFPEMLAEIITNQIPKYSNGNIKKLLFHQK

CCCCCCC=O
inactive: [1] | [2] | [3] | [4] | [5] | [6] | [7] | [8] | [9]

CN1C(=O)CC[C@H]1c1cccnc1
inactive: [1] | [2] | [3] | [4] | [5] | [7]

C=C(C)C(=O)OCC(C)C
inactive: [1] | [2] | [3] | [4] | [5] | [6] | [7]

CC(C)CC(C)O (stereo unspecified)
inactive: [1] | [2] | [3] | [4] | [5] | [7]

CCCCCCO
inactive: [1] | [2] | [3] | [4] | [10] | [5] | [7] | [8] | [9]

NCCCCCCN
inactive: [1] | [3] | [4] | [10] | [5] | [6] | [7]

COC(=O)CCCC(=O)OC
inactive: [1] | [2] | [3] | [4] | [5] | [6] | [7] | [8] | [9]

CNC(=O)Oc1ccc2c(c1)[C@]1(C)CCN(C)[C@@H]1N2C
inactive: [1] | [2] | [3] | [4] | [5] | [6] | [7] | [8]

CC(C)(Oc1ccc(CCNC(=O)c2ccc(Cl)cc2)cc1)C(=O)O
inactive: [1] | [2] | [3] | [4] | [5] | [6] | [7] | [8] | [9]

CN(C)c1ccc(Cc2ccc(N(C)C)cc2)cc1
inactive: [1] | [2] | [3] | [4] | [5] | [7] | [8] | [9]

O=S(=O)(O)c1ccc(N=Nc2c(O)ccc3cc(S(=O)(=O)O)ccc23)cc1
inactive: [1] | [2] | [3] | [4] | [5] | [6] | [7] | [8] | [9]

COC(=O)c1cccnc1
inactive: [1] | [2] | [3] | [4] | [5] | [6] | [7] | [8] | [9]

CCNC(=S)NCC
inactive: [1] | [2] | [3] | [4] | [5] | [6] | [7]

CCCCCCCC=O
inactive: [1] | [2] | [3] | [4] | [5] | [7]

COc1ccc(CCC(C)=O)cc1
inactive: [1] | [2] | [3] | [4] | [5] | [6] | [7]

O=C(O)c1ccc(C(=O)O)c(C(=O)O)c1
inactive: [1] | [2] | [3] | [4] | [5] | [6] | [7] | [8] | [9]

CC1(C)NC(=O)NC1=O
inactive: [1] | [2] | [3] | [4] | [10] | [5] | [7] | [8] | [9]

CC(=O)OCc1ccco1
inactive: [1] | [2] | [3] | [4] | [5] | [6] | [7]

CC(C)(C#N)c1cc(Cn2cncn2)cc(C(C)(C)C#N)c1
inactive: [1] | [2] | [3] | [4] | [5] | [6] | [7] | [8] | [9]

CCOCCOCCOCCO
inactive: [1] | [3] | [4] | [10] | [5] | [6] | [7]

CCCCCCCCCCN
inactive: [1] | [2] | [3] | [4] | [10] | [5] | [7] | [8] | [9]

Cc1ccc([N+](=O)[O-])cc1S(=O)(=O)O
inactive: [1] | [3] | [4] | [10] | [5] | [6] | [7] | [8] | [9]

CCNc1ccccc1
inactive: [1] | [3] | [4] | [10] | [5] | [7]

CC1(C)S[C@@H]2[C@H](NC(=O)COc3ccccc3)C(=O)N2[C@H]1C(=O)O
inactive: [1] | [3] | [4] | [10] | [5] | [6] | [7] | [8]

CC(C)(C)c1cc(Cc2cc(C(C)(C)C)c(O)c(C(C)(C)C)c2)cc(C(C)(C)C)c1O
inactive: [1] | [3] | [4] | [5] | [6] | [7] | [8] | [9]

O=C(OCC1CCC2OC2C1)C1CCC2OC2C1 (stereo unspecified)
inactive: [1] | [3] | [4] | [10] | [5] | [6] | [7] | [8] | [9]

CC(=O)OC1CC(C)OC(C)O1 (stereo unspecified)
inactive: [1] | [3] | [4] | [10] | [5] | [6] | [7] | [8] | [9]

C[C@]12CCC(=O)C=C1CC[C@@H]1[C@@H]2[C@@H](O)C[C@@]2(C)[C@H]1CC[C@]2(O)C(=O)CO
inactive: [1] | [3] | [4] | [5] | [6] | [7]

CC(=O)CCC=C(C)C
inactive: [1] | [3] | [4] | [10] | [5] | [7] | [8] | [9]

Cc1ccc(S(=O)(=O)N=C=O)cc1
inactive: [1] | [3] | [4] | [10] | [5] | [6] | [7] | [8] | [9]

O=C1C(c2[nH]c3ccccc3c2O)=Nc2ccccc21
inactive: [1] | [3] | [4] | [5] | [7] | [8]

O=[N+]([O-])c1ccc2nc[nH]c2c1
inactive: [1] | [3] | [4] | [5] | [7]

CCCCOC(=O)c1ccc(N)cc1
inactive: [1] | [3] | [4] | [10] | [5] | [7] | [8] | [9]

CCc1ccccc1CC
inactive: [1] | [3] | [4] | [10] | [5] | [6] | [7] | [8] | [9]

CCCCCCCCCCO
inactive: [1] | [3] | [4] | [10] | [5] | [6] | [7] | [8] | [9]

CCOC(=O)n1ccn(C)c1=S
inactive: [1] | [3] | [4] | [10] | [5] | [7] | [8] | [9]

CN(C)CCOC(=O)COc1ccc(Cl)cc1
inactive: [1] | [3] | [4] | [10] | [5] | [6] | [7] | [8] | [9]

CC(=O)CC(C)(C)O
inactive: [1] | [3] | [4] | [10] | [5] | [6] | [7] | [8] | [9]

CC(C)c1cccc(C(C)C)c1
inactive: [1] | [3] | [4] | [10] | [5] | [7] | [8] | [9]

CC1(C)OC[C@@H]2O[C@@]3(C(=O)O)OC(C)(C)O[C@H]3[C@@H]2O1
inactive: [1] | [3] | [4] | [10] | [5] | [7]

CCCCCC(=O)O
inactive: [1] | [3] | [4] | [5] | [6] | [7]

C=CCc1ccc(OC)c(OC)c1
inactive: [1] | [3] | [4] | [5] | [6] | [7] | [8] | [9]

CC(C)OC(=O)COc1ccc(Cl)cc1Cl
inactive: [1] | [3] | [4] | [10] | [5] | [7] | [8] | [9]

CC(C)OP(=O)(CP(=O)(OC(C)C)OC(C)C)OC(C)C
inactive: [1] | [3] | [4] | [10] | [5] | [7] | [8]

C=CC(C)CCCC(C)(C)O (stereo unspecified)
inactive: [1] | [3] | [4] | [10] | [5] | [7]

C=Cc1ccc(C)cc1
inactive: [1] | [3] | [4] | [10] | [5] | [6] | [7] | [8] | [9]

CCO[Si](CCC#N)(OCC)OCC
inactive: [1] | [3] | [4] | [10] | [5] | [6] | [7] | [8] | [9]

CCCCC(C=O)CC (stereo unspecified)
inactive: [1] | [3] | [4] | [5] | [6] | [7] | [8] | [9]

O=C(O)c1ccccc1C(=O)O
inactive: [1] | [3] | [4] | [10] | [5] | [7] | [8] | [9]

CN/C(=C\[N+](=O)[O-])NCCSCc1csc(CN(C)C)n1
inactive: [1] | [3] | [4] | [10] | [5] | [6] | [7] | [8] | [9]

C=CCCCCCCCCC(=O)O
inactive: [1] | [3] | [4] | [10] | [5] | [6] | [7] | [8] | [9]

Nc1nc(N)nc(-c2ccccc2)n1
inactive: [1] | [3] | [4] | [5] | [7] | [8] | [9]

c1ccc(Oc2ccccc2)cc1
inactive: [1] | [3] | [4] | [5] | [7] | [8] | [9]

Cc1ccc2ncccc2c1
inactive: [1] | [3] | [4] | [10] | [5] | [6] | [7] | [8] | [9]

Cc1ccc(C(C)C)c(O)c1
inactive: [1] | [3] | [4] | [10] | [5] | [6] | [7] | [8] | [9]

O=S(=O)(O)c1ccccc1
inactive: [1] | [3] | [4] | [5] | [6] | [7] | [8] | [9]

C=CC[N+](C)(C)CC=C
inactive: [1] | [3] | [4] | [10] | [5] | [6] | [7] | [8] | [9]

C=C(C)CNCC
inactive: [1] | [3] | [4] | [10] | [5] | [7] | [8] | [9]

CCOC(=O)c1ccc(N)cc1
inactive: [1] | [3] | [4] | [5] | [7] | [8] | [9]
